Measurements taken from PubChem BioAssay AID689 (Sanford-Burnham Center for Chemical Genomics, 2007).
Among all 62,000 compounds or so, about 80 (0.1%) were called active. The rule behind the calls is not given here. These entries were drawn from the full list. Results with a measured potency or affinity are listed apart.

What follows are compounds tested against Ephrin type-A receptor 4 (Mus musculus) (UniProt Q03137) (assay: inhibitors of EphA4 binding to KYL peptide, primary screen, biochemical, colorimetric, mouse EphA4 (AID 689)). Conditions: EphA4-AP binding to KYL peptide, pNPP A405, at 10 µM, stronger effect = higher value.
Ephrin type-A receptor 4 (Mus musculus), sequence (Q03137 whole entry, looked up): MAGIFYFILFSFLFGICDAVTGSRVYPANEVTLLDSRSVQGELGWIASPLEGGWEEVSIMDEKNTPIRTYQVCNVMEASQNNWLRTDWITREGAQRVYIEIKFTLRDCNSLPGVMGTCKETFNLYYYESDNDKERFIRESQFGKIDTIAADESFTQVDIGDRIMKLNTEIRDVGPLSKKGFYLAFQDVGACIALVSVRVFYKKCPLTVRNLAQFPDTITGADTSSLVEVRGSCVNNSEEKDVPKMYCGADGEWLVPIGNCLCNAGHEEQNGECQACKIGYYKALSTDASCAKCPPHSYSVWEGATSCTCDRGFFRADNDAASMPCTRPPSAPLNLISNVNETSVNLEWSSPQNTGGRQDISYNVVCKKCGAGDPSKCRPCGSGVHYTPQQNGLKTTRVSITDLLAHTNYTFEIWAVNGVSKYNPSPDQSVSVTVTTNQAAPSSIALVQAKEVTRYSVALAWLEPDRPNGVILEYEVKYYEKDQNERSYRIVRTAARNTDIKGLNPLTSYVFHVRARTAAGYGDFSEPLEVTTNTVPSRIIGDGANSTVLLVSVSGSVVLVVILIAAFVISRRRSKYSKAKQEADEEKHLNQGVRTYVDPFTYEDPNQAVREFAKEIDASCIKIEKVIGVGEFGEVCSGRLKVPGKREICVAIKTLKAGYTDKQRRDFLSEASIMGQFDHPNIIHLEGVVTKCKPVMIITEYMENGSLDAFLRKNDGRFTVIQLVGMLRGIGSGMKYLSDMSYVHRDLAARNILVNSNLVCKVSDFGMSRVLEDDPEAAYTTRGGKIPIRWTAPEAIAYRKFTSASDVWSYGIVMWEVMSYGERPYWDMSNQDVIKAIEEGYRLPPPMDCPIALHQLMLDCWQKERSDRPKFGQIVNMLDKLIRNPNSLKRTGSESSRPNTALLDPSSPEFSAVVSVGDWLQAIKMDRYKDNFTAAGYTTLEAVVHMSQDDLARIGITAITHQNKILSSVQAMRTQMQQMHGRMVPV

inhibition, inactive:
CCN(Cc1ccccc1)C(=O)c1ccc([N+](=O)[O-])cc1 1.5% [this sample at 5 µg/mL], Nc1ccc(N(c2ccccc2)c2ccc(N)cc2)cc1 5.1%, CCOc1ccc(S(=O)(=O)N(CC(=O)Nc2ccccc2C)c2ccc(C)cc2)cc1 2% [this sample at 5 µg/mL], Cc1cccc2sc(NC(=O)c3ccc(Cl)s3)nc12 -3.3%, Cc1cccc2sc(NC(=O)c3ccccc3C(=O)O)nc12 -11.2% [this sample at 5 µg/mL], CCOC(=O)C(O)(CCC(O)(C(=O)OCC)C(=O)OCC)C(=O)OCC -4.3%, O=C1CCC(C23CC4CC(CC(C4)C2)C3)=NN1 -8.4% [this sample at 5 µg/mL], Cc1nc(-c2ccc(O)c(O)c2)cs1 1.8%, Oc1ccc(-c2cn3c(n2)SCC3)cc1 4.1%, Cc1onc(-c2ccccc2Cl)c1C(=O)Nc1ccc(N2CCOCC2)cc1 1.6%, O=C1c2nc3ccccn3c2C(=O)N1Cc1ccccc1 6.8%, CCOc1ccc(S(=O)(=O)N(CC(=O)O)c2ccccc2)cc1 0.2%, Cc1ccc(N(CC(=O)N/N=C/c2ccco2)S(=O)(=O)c2ccccc2)cc1 15.6%, Cc1ccc(-c2nc3ncccc3o2)cc1NC(=O)COc1ccccc1 4.8%, CCOC(=O)c1cnc2c(OC)cccc2c1N1CCN(c2ccccc2OC)CC1 3.2%, O=[N+]([O-])/C=C/c1cn(Cc2ccc(F)cc2)c2ccccc12 30.9%, Cc1cccc(Cn2cc(/C=C/[N+](=O)[O-])c3ccccc32)c1 40.7%, Cc1ccc(NC(=O)N2Cc3ccccc3CC2C(=O)NC(C)(C)C)cc1 (stereo not drawn) 1%, CNc1ccc(Br)cc(C(=O)/C=C/c2ccc3c(c2)OCO3)c1=O 32.2%, O=C(/C=C/c1ccc2c(c1)OCO2)c1ccc(Br)cc1 3.2% [this sample at 5 µg/mL], CCOC(=O)c1sc(NC(NC(=O)c2ccco2)(C(=O)OC)C(F)(F)F)nc1C (stereo not drawn) 4.3%, CCN1/C(=C/c2ccc3ccccc3[n+]2CC)C=Cc2ccccc21 2%, CCN1/C(=C/C(C)=O)Sc2ccccc21 -0.8% [this sample at 5 µg/mL], Cn1c(=O)[nH]c(=O)c2c1nc(CN1CCN(c3cccc(Cl)c3)CC1)n2CCN1CCOCC1 8.6%, O=C(c1sc2ccccc2c1Cl)N(Cc1ccco1)C1CCS(=O)(=O)C1 (stereo not drawn) -4.2%, COc1ccccc1C1C(C(N)=O)=C(C)Nc2nc(-c3ccccc3Cl)nn21 (stereo not drawn) -24.8%, Cc1cc(C=C2C(=O)N(C)C(=O)N(C)C2=O)c(C)n1C 3.4% [this sample at 5 µg/mL], Cc1cc(/C=C2\SC(=S)NC2=O)c(C)n1C1CC1 9.1%, O=C(c1ccccc1)N1CCN(C(=O)C23CC4CC(CC(C4)C2)C3)CC1 -9.8%, O=C1c2ccccc2NC(c2ccc(Cl)c(Cl)c2)N1Cc1ccccc1 (stereo not drawn) 7.9% [this sample at 5 µg/mL], Cc1ccc(C)c(S(=O)(=O)Nc2ccccc2)c1 5.9% [this sample at 5 µg/mL], CCOc1cc(C(=S)N2CCOCC2)ccc1OS(=O)(=O)c1ccc(NC(C)=O)cc1 -6.9%, Cc1occc1-c1nnc(SCC(=O)c2c[nH]c3ccccc23)n1C 0.9%, Cc1cccc(C)c1NC(=O)CSc1nnc(-c2ccoc2C)n1C -4.3%, Cn1c(SCC(=O)NC2CCCC2)nc2cccnc21 -0.5%, Cc1c(C(=O)NCCc2ccccc2)oc2ccc(S(=O)(=O)N3CCC4(CC3)OCCO4)cc12 -4.2%, COc1ccc(CNC(=O)c2ccc(S(=O)(=O)N3CCCC3)cc2)cc1OC -5.4%, Cc1cc2cc(CNC(=O)C3CC3)ccc2n1C -5.8%, COc1ccccc1NC(=O)Cc1csc(N)n1 3.7%, CCCCN(CCCC)c1nc2ccccc2nc1C(C#N)C(=O)NCCCOC (stereo not drawn) 13.6%, CCCCN(C)C/C(O)=C(\C#N)c1nc(-c2ccccc2)cs1 -4.9%, Cc1c(NC(=O)c2ccc(CSc3ccc(Cl)cc3)cc2)c(=O)n(-c2ccccc2)n1C -7.2% [this sample at 5 µg/mL], Cc1ccc2c3c1C(=O)C(=O)N3C(C)(C)CC2C (stereo not drawn) -4.8%, O=C(COc1ccc(Cl)cc1)N(c1ccccc1)c1ccccc1 5.1% [this sample at 5 µg/mL], Cc1cccc(OCC(=O)N/N=C/c2cn[nH]c2-c2ccc(Cl)c(Cl)c2)c1 -6.5%, CCOC(=O)c1ccc(COC(=O)c2ccc3c(c2)-c2ccccc2C3=O)cc1 -10.7%, CCOC(=O)c1c(C)nc2c(c1-c1ccccc1)C(=O)c1ccccc1-2 -4.1%, CC(CCc1ccccc1)NC(=O)c1cncc(Br)c1 (stereo not drawn) 1.4%, CCOC(=O)c1c(C)oc2c1c1c(c3ccccc32)OCN(Cc2ccccn2)C1 4.9%, CCOC(=O)c1c(C)oc2c1c(C=NCC1CCCO1)c(O)c1ccccc12 (stereo not drawn) -5.6%, Cn1c(NCc2c[nH]c3ccccc23)nc2ccccc21 -8.4%, CCOC(=O)c1csc(NC(=O)CSc2nnnn2CC)n1 -8.3%, Cc1ccc(S(=O)(=O)N2CCSC2c2ccco2)cc1 (stereo not drawn) -2%, CCOCCCn1c(SCC(=O)NCc2ccco2)nc2c(sc3ccccc32)c1=O 7.8%, Cc1ccc2ccc(C(Nc3ccccn3)c3ccccc3)c(O)c2n1 (stereo not drawn) 18.4%, Oc1c(C(Nc2ccccn2)c2ccccn2)ccc2cccnc12 (stereo not drawn) 6.9%, CC(=NCCc1ccccc1)C1=C(O)CCC1=O -2.3%, COc1ccccc1NC(=O)CSc1nnc(-c2ccco2)n1Cc1ccco1 -25.5%, COc1cccc(-c2nnc3sc(-c4ccccn4)nn23)c1 -6.2%, Cn1c(=O)oc2cc(S(=O)(=O)N3CCN(c4cccc(Cl)c4)CC3)ccc21 -5.3%, O=C1/C(=C/c2ccc(I)o2)SC(=S)N1Cc1ccccc1 -12.6% [this sample at 5 µg/mL], Cc1ccc(/C=C2\SC(=S)N(Cc3ccccc3)C2=O)o1 -10.8%, CC1(C)CC(NC(=O)c2coc(=O)c(Br)c2)CC(C)(C)N1 -9.8%, O=C(c1coc(=O)c(Br)c1)N1CCCc2ccccc21 21.7%, O=C(CSCc1ccccc1Cl)NNC(=S)Nc1ccccc1 -12.3%, CCOc1cc(/C=C2\SC(=S)N(Nc3ccccc3)C2=O)ccc1O 16.9%, COc1cc(/C=C2/SC(=S)N(CC(=O)Nc3cccc(C(=O)O)c3)C2=O)cc(OC)c1OC -3.5% [this sample at 5 µg/mL], O=C1/C(=C/c2ccc(F)cc2)SC(=S)N1Nc1ncc(C(F)(F)F)cc1Cl -6.5%, COc1cc(/C=C2\SC(=S)N(Nc3ncc(C(F)(F)F)cc3Cl)C2=O)ccc1O 46.2%, CC(=O)NCCNC(=O)[C@H](Cc1ccccc1)NC(=O)c1cccs1 -9%, CC1CC(C)CN(CC(C)(C)NS(=O)(=O)c2ccc(Cl)cc2)C1 (stereo not drawn) -13.3%, CCC1(C)Cc2c(C#N)c(N)sc(=S)c2CO1 (stereo not drawn) 44.1%, CC(C)C1Cc2c(C#N)c(N)n(C)c(=S)c2CO1 (stereo not drawn) -8%, O=C1NC(=S)N(c2ccc(F)cc2)C(=O)C1=Cc1ccc([N+](=O)[O-])s1 31.5% [this sample at 5 µg/mL], O=C(O)CSc1nnc(-c2ccccc2)o1 -16.7%, CCSc1nnc(-c2ccncc2)o1 -3%, COC(=O)c1cccnc1NC(=S)NNC(=O)c1ccncc1 1.4%, CC1=NN(c2ccc(Br)cc2)C(=O)/C1=C/c1cccs1 -1.8%, O=C1N=C(c2ccccc2)S/C1=C\c1cccs1 5.5%, CCCCC(=O)Nc1cccc(NC(=O)c2ccc(Br)cc2)c1 -0.2%, Cc1cc(C)c2nc(N3CCCN(C(=O)c4cnccn4)CC3)c(C#N)cc2c1 11.5%, Cc1cc(C)c2nc(N3CCN(C)CC3)c(C#N)cc2c1 8.1%, Cc1ccc(N2CCCn3c2nc2c3c(=O)n(CCN3CCOCC3)c(=O)n2C)cc1 -11%, N=c1oc2ccccc2cc1-c1nc2ccccc2c(=O)[nH]1 5.9%, O=C(/C=C/c1ccc(OCc2ccccc2)cc1)c1cccc(Br)c1 14.7% [this sample at 5 µg/mL], O=C(/C=C/c1ccc(OCc2ccccc2)cc1)c1ccc(Br)cc1 -5.6% [this sample at 5 µg/mL], CC(C)(C)C1=C(C#N)C(c2ccc3c(c2)OCO3)C(C#N)=C(N)O1 (stereo not drawn) 5%, CCC1=NN2C(=N)/C(=C/c3ccc(OCc4ccccc4)cc3)C(=O)N=C2S1 0.6% [this sample at 5 µg/mL]
